Results reported in PubChem BioAssay (NCI).
Where “and” joins values, the source holds several entries; their conditions need not be identical. Identical values can stand only once. Compounds without any hit were thinned out: in the full panel of roughly 83,000, 20% have a hit.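 Results are percent growth after 48 hours of single-concentration exposure. 100 means growth as in untreated cells, lower positive values show inhibition; negative values down to -100 show cell death.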 Calls of active or inactive are those of the source.

System: ACHN renal
Test: NCI-60 one-dose screen, 48 h (100 = growth as untreated, 0 = no growth, -100 = all killed)
Details: 10 µM unless noted
Method: Growth inhibition of the ACHN human tumor cell line is measured as a screen for anti-cancer activity. Cells are grown in 96 well plates and exposed to the test compound for 48 hours. Compounds are tested at a single concentration, which is 10^-5 M for most compounds. The reported endpoint is percent growth (GI% or GIPRCNT), where numbers from 0 - 100% represent growth inhibition, and numbers from -100% - 0 represent cell death. For example, a value of 40 represents 60% growth inhibition. A value of 0 means no net growth occurred over the course of the experiment. A value of -40 indicates 40% of cells at the beginning of the experiment died by the end of the experiment. A value of -100 means all cells are dead at the end of the experiment.
NCI-60 Human Tumor Cell Lines Screen was performed using the standard one-dose NCI protocol, which is described in more detail at https://dtp.cancer.gov/discovery_development/nci-60/default.htm.
Compounds with GIPRCNT values below 10 were considered active. Activity score was based on GIPRCNT using the following formula: […]
Score is 0 for GIPRCNT values of 100 or above, 50 for GIPRCNT values of 0, and 100 for GIPRCNT values of -100.

SMILES | growth
CC(=O)OC[C@@]12Oc3c(cccc3-c3ccc(O)c4c3O[C@]3(COC(C)=O)C(=C4O)C(=O)C[C@H](C)[C@@H]3OC(C)=O)C(O)=C1C(=O)C[C@H](C)[C@@H]2OC(C)=O | 7.48% (active)
CC(C)(C)OC(=O)NCc1ccc(CNc2c([N+](=O)[O-])cnc3ccccc23)cc1 | 61.1% (inactive)
Cc1ccccc1N1CCN(C2=C(Cl)C(=O)c3ncccc3C2=O)CC1 | -22.6% (active)
CN(C)c1ccc(/C=N/Nc2nc(N/N=C/c3ccc(N(C)C)cc3)nc(N3CCCCC3)n2)cc1 | 32.4% (inactive)
C#CCN(C)CCCOc1ccc(NCc2ccc(/C=C/C(=O)NO)cc2)cc1Cl | -41.4% (active)
CC1=C(C)C(=O)C(Nc2ccc(C)cc2)=C(Br)C1=O | 102% (inactive)
C/C(=N\NC(N)=S)c1nnn(-c2ccc([N+](=O)[O-])cc2)c1C | 97% (inactive)
CCCCCCCCCC(=O)NC(C)(C)C(=O)N1CCC[C@H]1C(=O)N[C@@H](CC(C)C)C(=O)N[C@@](C)(CC)C(=O)N[C@@H](CCC(N)=O)C(=O)N[C@H](CCC(N)=O)C(=O)NC(C)(C)C(=O)NC(C)(C)C(=O)N[C@@H](CCC(N)=O)C(=O)N[C@H](CC(C)C)C(=O)N[C@H](CO)CC(C)C | -85.3% (active) and 18.4% (inactive)
C#C[C@]1(O)CC[C@H]2[C@@H]3CC=C4c5sc(NCc6ccccc6)nc5CC[C@]4(C)[C@H]3CC[C@@]21C | 61.8% (inactive)
NC(=O)n1c(=O)n(-c2cccc(C(F)(F)F)c2)c(=O)c2cc(-c3ccc(F)cc3F)ccc21 | -3.85% (active)
Cc1ccc2c(n1)C(=O)C(Cl)=C(Nc1cc(C(F)(F)F)cc(C(F)(F)F)c1)C2=O | -64.9% (active)
CNC(=O)c1cc(N2CCc3cc(NC(=O)Nc4ccc(N5CCOCC5)c(C(F)(F)F)c4)ccc32)ccn1 | 26.3% (inactive)
CC(=O)Nc1ccccc1-c1nc2ccccc2s1 | 102% (inactive)
CCOC(=O)c1cccnc1Nc1ccc(NC(=O)Nc2ccc(Cl)c(C(F)(F)F)c2)cc1 | 35.3% (inactive)
Fc1cc(F)cc(NNC(=S)c2ccccc2)c1 | 55.4% (inactive)
C/C(CC1(O)C(=O)Nc2ccccc21)=N\O (stereo not given) | 92.5% (inactive)
CN(C)c1cccc2c(S(=O)(=O)Nc3cccc(-c4csc(NC(=O)CCCCCN5CCN(CCO)CC5)n4)c3)cccc12 | 96.9% (inactive)
N#Cc1nc(-c2ccc(Cl)cc2)oc1N1CCC(S(=O)(=O)N2CCOCC2)CC1 | 100% (inactive)
CC(Nc1c(C#N)cnc2ccc(-c3cncc(O)c3)cc12)c1ccccc1 (stereo not given) | 3.13% (active)
O=C(CSc1nc2ccccc2c(=O)n1-c1ccccc1)N/N=C/c1ccc(Oc2ccc(Cl)cc2)cc1 | 74.5% (inactive)

SMILES | growth
NS(=O)(=O)c1cccc(Nc2nc(SCC(=O)c3ccc(Cl)cc3)nc3c2CCC3)c1 | 92.4% (inactive)
C#C[C@]1(O)CC[C@H]2[C@@H]3CC=C4c5sc(N6CCN(C)CC6)nc5CC[C@]4(C)[C@H]3CC[C@@]21C | 47.2% (inactive)
CN1CCN(c2ccc(Nc3nc(NCCCNS(=O)(=O)c4ccccc4)c4sccc4n3)cc2)CC1 | 20.2% (inactive)
CCN(CC)c1ccc(/C=N/NC(=O)c2ccc(S(N)(=O)=O)cc2)cc1 | 14.6% (inactive)
CC(=O)c1c([Si](C)(C)C)c2cc(C#N)ccn2c1C(=O)c1ccc(Br)cc1 | 82.1% (inactive)
COc1ccc2c(c1)c(-c1nc(N)nnc1-c1c[nH]c3ccccc13)cn2C | 44.7% (inactive)
O=C1[C@@H]2Cc3c([nH]c4ccccc34)[C@H](c3ccc(Br)cc3)N2C(=O)CN1C1CCN(Cc2c(Cl)cccc2Cl)CC1 | 91.2% (inactive)
CCCC/C(=C\c1ccc(O)c(O)c1)C(=O)NC(Cc1ccccc1)C(=O)C(=O)NCCc1ccc(OC)cc1 (stereo not given) | 96.2% (inactive)
Oc1[nH]c2ccc(Cl)cc2c1N=Nc1nc(N=Nc2c(O)[nH]c3ccc(Cl)cc23)nc(N2CCCCC2)n1 | 88.6% (inactive)
CCN(CC)CCOc1ccc(C(=C(C)Cc2ccc(OC)cc2)c2ccc(OCCN(CC)CC)cc2)cc1 | 46.7% (inactive)
Cc1ccc(NC2=C(Cl)C(=O)c3nc(C)ccc3C2=O)c(C)c1 | -24.7% (active)
N#C/C(=C\c1ccc(-c2ccc(Cl)cc2)o1)C(=O)Nc1ncc(Cc2ccc(Br)cc2)s1 | -34.6% (active)
COc1ccc(/C(=N\N=C(N)N)c2ccc(Cl)cc2)cc1OC | 94.8% (inactive)
Cn1cc(-c2cc3ncnc(Nc4ccc(CC(=O)Nc5nc(C(C)(C)C)cs5)cc4)c3s2)cn1 | 18.6% (inactive)
COc1ccc(OC)c(CCn2cncc2-c2c[nH]c3ccc(Cl)cc23)c1 | 60.5% (inactive)
Clc1ccc2c(N/N=C/c3c[nH]c4ccccc34)ccnc2c1 | -98.1% (active)
CC1=C(C)C(=O)C(Nc2ccc3c(c2)OCO3)=C(Br)C1=O | 100% (inactive)
COc1ccc(OC)c(NC(=O)CCCCCCNC(=O)C(O)(O)C(F)(F)F)c1 | 15.3% (inactive)
CN(C)S(=O)(=O)c1ccc(-c2nc(C(Cl)Cl)nc3cc(-c4ccccc4)nn23)cc1 | 43.4% (inactive)
O=C1Nc2ccccc2/C1=N\c1nnc(-c2ccccc2)o1 | 88.2% (inactive)
